# According to PubChem BioAssay (Tox21):
# A number with no mark means an inactive call. Records with an inconclusive call do not appear. Entries that show only a call come without a potency. The source made the active and inactive calls. Unless noted, the call rests on the fitted dose curve.
# Key:
# [1] = Nuclear factor erythroid 2-related factor 2/antioxidant responsive element (Nrf2/ARE) small molecule agonists: qHTS cell viability counter screen in human keratinocytes (AID 1919968; active means well fitted curve in the direction sought with a large enough effect in the repeat runs; an effect the other way counts as inactive or inconclusive; further: nearly all actives have a fitted effect of over 55% in size; further: potency means the concentration at half of the fitted maximal effect)
# Procedure, shortened: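 KeratinoSens HaCaT cells, 1,500/well, preincubated 5 h, then exposed to compounds in DMSO for 23 h at 37 C/5% CO2. Viability read as CellTiter-Fluor fluorescence after 1 h, in the same wells as the ARE-luciferase read.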
# [2] = Nuclear factor erythroid 2-related factor 2/antioxidant responsive element (Nrf2/ARE) small molecule agonists: luciferase reporter gene qHTS assay in human keratinocytes (AID 1919969); further: nearly all actives have a fitted effect of over 35% in size; further: potency means the concentration at half of the fitted maximal effect
# [3] = target: Gonadotropin-releasing hormone receptor (Homo sapiens) (UniProt P30968); test: Human gonadotropin-releasing hormone receptor (GnRHR) small molecule agonists, calcium flux assay in GnRHR-HEK293 cells (AID 1920063); further: nearly all actives have a fitted effect of over 35% in size
# Procedure, shortened: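 HEK293 cells stably expressing human GnRHR were dye-loaded for 1 h at 37 C. Compound was added in agonist mode and fluorescence (Ex/Em 480/540) recorded kinetically for 3 min. Fifteen concentrations, triplicates.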
# [4] = target: KiSS-1 receptor (Homo sapiens) (UniProt Q969F8); test: Human kisspeptin (KISS1R) small molecule agonists, calcium flux assay in KISS1R-HEK293 cells (AID 1920064; active means well fitted curve in the direction sought with a large enough effect in the repeat runs; an effect the other way counts as inactive or inconclusive)
# Procedure, shortened: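 HEK293 cells stably expressing human KISS1R were loaded with calcium dye for 1 h at 37 C, then given compound; fluorescence (Ex/Em 480/540) was read kinetically for 3 min. Fifteen concentrations, triplicate.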
# [5] = G protein-coupled receptor (GPCR) small molecule agonists, calcium flux assay: HEK293 wild type cell line counter screen (AID 1920065)
# Procedure, shortened: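 Wild-type HEK293 cells plated 18 h, loaded with calcium dye 1 h at 37 C, then compounds added in agonist mode (ATP as positive control). Kinetic fluorescence Ex/Em 480/540 recorded 3 min at 1 sec intervals; 15 concentrations, triplicate.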
# [6] = p53 small molecule agonists, cell-based qHTS assay with human liver microsomes (AID 1963577);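 further: p53 response element beta-lactamase reporter cells with liver microsomes plus NADPH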
# Procedure, shortened: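 With metabolic activation: human liver microsomes (0.5 mg/mL final) plus NADPH (0.5 mg/mL final) added alongside compounds to p53RE-bla cells; 16 h 37 C exposure; beta-lactamase read by LiveBLAzer fluorescence.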
# [7] = p53 small molecule agonists, cell-based qHTS assay with rat liver microsomes (AID 1963578)
# Procedure, shortened: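 Metabolic activation by rat liver microsomes and NADPH, each 0.5 mg/mL final, added right after compounds to p53RE-bla reporter cells (4,000/well, plated 5 h earlier). 16 h at 37 C, then LiveBLAzer substrate for 2 h at room temperature in the dark; fluorescence read-out.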
# [8] = p53 small molecule agonists, cell-based qHTS assay with human liver microsomes: qHTS cell viability counter screen (AID 1963579); further: nearly all actives have a fitted effect of over 45% in size
# Procedure, shortened: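 Metabolic activation used human liver microsomes and NADPH, both 0.5 mg/mL final, over 16 hours at 37 C on p53RE-bla cells (4,000/well). Cytotoxicity measured by CellTiter-Glo luminescence, 30 min at room temperature.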
# [9] = p53 small molecule agonists, cell-based qHTS assay with rat liver microsomes: qHTS cell viability counter screen (AID 1963580); further: nearly all actives have a fitted effect of over 45% in size
# Procedure, shortened: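 HCT-116 p53RE-bla, 4,000 cells/well, 5 h pre-incubation; cpd + rat liver microsomes 0.5 mg/mL + NADPH 0.5 mg/mL (final); 16 h, 37 C; CellTiter-Glo, 30 min RT; luminescence.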
# [10] = p53 small molecule agonists, cell-based qHTS assay: qHTS cell viability counter screen (AID 1963581); further: nearly all actives have a fitted effect of over 45% in size; further: potency means the concentration at half of the fitted maximal effect
# Procedure, shortened: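 p53RE-bla HCT-116 cells, compounds added 5 h after plating and incubated 16 h at 37 C. Cytotoxicity measured in the same wells as intracellular ATP by CellTiter-Glo luminescence after 30 min at room temperature.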
# [11] = p53 small molecule agonists, cell-based qHTS assay (AID 1963582; active means well fitted activation curve with a large enough effect in the signal ratio in the repeat runs, not every such curve was filed as active; the % refers to the signal ratio)
# Procedure, shortened: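 p53RE-bla reporter cells, compounds added in DMSO after 5 h plating, incubated 16 h at 37 C. Beta-lactamase read via 2 h room-temperature LiveBLAzer B/G FRET substrate, fluorescence intensity.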
# [12] = target: 5-hydroxytryptamine receptor 2A (Homo sapiens) (UniProt P28223); test: 5-hydroxytryptamine receptor 2A (HTR2A) small molecule antagonists, cell-based qHTS assay (AID 1963586); further: nearly all actives have a fitted effect of over 45% in size
# Procedure, shortened: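 Antagonist-mode intracellular calcium assay: DOI (4 nM) added after 5 min compound pre-incubation at room temperature to dye-loaded HTR2A-CHO cells. Fluorescence followed for 3 min, sampled every second.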
# [13] = target: Muscarinic acetylcholine receptor M1 (Homo sapiens) (UniProt P11229); test: Cholinergic receptor muscarinic 1 (CHRM1) small molecule antagonists, cell-based qHTS assay (AID 1963588); further: nearly all actives have a fitted effect of over 40% in size
# Procedure, shortened: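 CHRM1-CHO calcium-flux assay, antagonist mode. Cells were seeded 18 h, dye-loaded 1 h at 37 C and given compound for 5 min at RT, then acetylcholine was added at 50nM. FDSS fluorescence was read 3 min; 15 concentrations, three runs.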
# [14] = target: Muscarinic acetylcholine receptor M1 (Homo sapiens) (UniProt P11229); test: Cholinergic receptor muscarinic 1 (CHRM1) small molecule agonists, cell-based qHTS assay (AID 1963589); further: nearly all actives have a fitted effect of over 35% in size
# Procedure, shortened: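 CHO cells stably expressing human CHRM1 were loaded with calcium dye for 1 h at 37 C, then compound was added in agonist mode. Intracellular calcium fluorescence was followed kinetically at 1 s intervals. Fifteen concentrations were tested in three independent runs.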
# [15] = cAMP Responsive Elements (CRE) small molecule agonists, cell-based qHTS assay (AID 1963590)
# Procedure, shortened: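 CRE-bla HEK 293T cells, 2,000/well in DMEM with 10% dialyzed FBS and 25 mM HEPES, pre-incubated 18 h at 37 C, then exposed to compound 3 h at 37 C. Beta-lactamase reporter read with LiveBLAzer B/G FRET substrate after 2 h at room temperature.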
# [16] = cAMP Responsive Elements (CRE) small molecule antagonists, cell-based qHTS assay (AID 1963591; active means well fitted inhibition curve with a large enough effect in the signal ratio in the repeat runs, not every such curve was filed as active; the % refers to the signal ratio)
# Procedure, shortened: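 CRE-bla HEK293T cells plated 18 h, then given compound plus NKH477 at 0.25 uM final for 3 h at 37C. Beta-lactamase reporter read with LiveBLAzer B/G FRET substrate after 2 h at room temperature.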
# [17] = target: Beta-2 adrenergic receptor (Homo sapiens) (UniProt P07550); test: Adrenergic beta2 receptor (ADRB2) small molecule antagonists, cell-based qHTS assay (AID 1963592); further: series mostly up to about 92 µM; nearly all actives have a fitted effect of over 50% in size
# Procedure, shortened: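 Cells (CHO, stable ADRB2 overexpression) incubated 18-20hr at 37C; compounds added from DMSO; agonist mix (1nM isoproterenol, 100uM IBMX, 25uM Ro-20-1724) added; 0.5hr RT; d2-cAMP and anti-cAMP-cryptate added; 1hr RT; 665/615 nm read.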
# [18] = target: D(2) dopamine receptor (Homo sapiens) (UniProt P14416); test: Dopamine D2 receptor (DRD2) small molecule agonists, cell-based qHTS assay (AID 1963594); further: nearly all actives have a fitted effect of over 35% in size
# Procedure, shortened: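 cAMP accumulation in DRD2-HEK293 cells measured by HTRF after 1 h detection; compounds added 10 min before NKH477 (200nM […]) forskolin-analogue stimulation, 30 min at room temperature, with Ro20-1724 present at 0.1 mM final.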
# [19] = target: D(2) dopamine receptor (Homo sapiens) (UniProt P14416); test: Dopamine D2 receptor (DRD2) small molecule antagonists, cell-based qHTS assay (AID 1963595; active means well fitted inhibition curve with a large enough effect in the signal ratio in the repeat runs, with a control signal flat; the % refers to the signal ratio)
# Procedure, shortened: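 Antagonist mode in DRD2-HEK293 cells: after compound addition with 0.1 mM Ro20-1724, cells received quinpirole (12 nM) and NKH477 (200 nM) for 30 min at room temperature; HTRF cAMP read after 1 h detection.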
# [20] = target: 5-hydroxytryptamine receptor 2A (Homo sapiens) (UniProt P28223); test: 5-hydroxytryptamine receptor 2A (HTR2A) small molecule agonists, cell-based qHTS assay (AID 1963587); further: nearly all actives have a fitted effect of over 30% in size
# Procedure, shortened: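 Kinetic calcium-flux fluorescence (2 min, 1 sec intervals) after compound addition in agonist mode. HTR2A-CHO cells were cultured 18 h, then dye-loaded 1 h at 37 C.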
# Sequence of Gonadotropin-releasing hormone receptor (Homo sapiens) (P30968 whole entry, looked up): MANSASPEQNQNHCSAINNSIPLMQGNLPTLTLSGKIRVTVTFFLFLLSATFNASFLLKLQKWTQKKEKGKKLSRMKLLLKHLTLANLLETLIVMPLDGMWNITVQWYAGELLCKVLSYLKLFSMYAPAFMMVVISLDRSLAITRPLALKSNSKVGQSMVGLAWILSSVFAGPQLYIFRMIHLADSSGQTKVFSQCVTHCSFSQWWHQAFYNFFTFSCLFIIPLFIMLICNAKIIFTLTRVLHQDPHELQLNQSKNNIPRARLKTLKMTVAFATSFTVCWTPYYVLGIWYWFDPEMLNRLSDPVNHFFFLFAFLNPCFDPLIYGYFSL
# Sequence of D(2) dopamine receptor (Homo sapiens) (P14416 whole entry, looked up): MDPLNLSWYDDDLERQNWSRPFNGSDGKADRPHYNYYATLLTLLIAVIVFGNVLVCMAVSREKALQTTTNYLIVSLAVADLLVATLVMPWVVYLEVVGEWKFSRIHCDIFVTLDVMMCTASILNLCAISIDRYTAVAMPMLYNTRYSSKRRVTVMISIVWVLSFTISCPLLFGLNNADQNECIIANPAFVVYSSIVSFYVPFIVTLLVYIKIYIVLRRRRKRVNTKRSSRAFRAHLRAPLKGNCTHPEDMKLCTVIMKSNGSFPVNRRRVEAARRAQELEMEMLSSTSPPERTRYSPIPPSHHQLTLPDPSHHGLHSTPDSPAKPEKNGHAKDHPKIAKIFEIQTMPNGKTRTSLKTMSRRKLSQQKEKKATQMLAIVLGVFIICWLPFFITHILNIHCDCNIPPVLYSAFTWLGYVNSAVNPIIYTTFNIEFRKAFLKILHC
# Sequence of Beta-2 adrenergic receptor (Homo sapiens) (P07550 whole entry, looked up): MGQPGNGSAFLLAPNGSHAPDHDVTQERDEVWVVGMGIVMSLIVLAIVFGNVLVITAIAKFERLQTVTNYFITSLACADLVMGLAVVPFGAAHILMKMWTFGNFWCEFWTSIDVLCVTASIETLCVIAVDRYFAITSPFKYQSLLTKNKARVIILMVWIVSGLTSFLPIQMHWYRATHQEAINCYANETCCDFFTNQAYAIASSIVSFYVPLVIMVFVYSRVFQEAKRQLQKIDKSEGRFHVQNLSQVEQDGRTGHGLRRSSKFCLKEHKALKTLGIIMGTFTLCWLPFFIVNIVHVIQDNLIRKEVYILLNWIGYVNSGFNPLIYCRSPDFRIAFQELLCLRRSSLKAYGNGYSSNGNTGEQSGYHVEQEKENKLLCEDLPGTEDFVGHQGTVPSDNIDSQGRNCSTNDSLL
# Sequence of KiSS-1 receptor (Homo sapiens) (Q969F8 whole entry, looked up): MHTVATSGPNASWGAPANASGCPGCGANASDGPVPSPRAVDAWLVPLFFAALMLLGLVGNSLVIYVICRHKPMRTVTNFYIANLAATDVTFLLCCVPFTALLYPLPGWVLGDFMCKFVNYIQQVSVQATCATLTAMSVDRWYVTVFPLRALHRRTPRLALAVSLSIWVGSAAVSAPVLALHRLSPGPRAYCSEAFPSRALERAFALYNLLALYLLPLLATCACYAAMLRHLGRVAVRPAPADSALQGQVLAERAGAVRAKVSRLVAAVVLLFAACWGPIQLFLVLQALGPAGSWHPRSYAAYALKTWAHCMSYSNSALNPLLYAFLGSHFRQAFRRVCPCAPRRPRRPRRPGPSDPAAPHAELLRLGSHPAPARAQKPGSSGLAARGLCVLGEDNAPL
# Sequence of 5-hydroxytryptamine receptor 2A (Homo sapiens) (P28223 whole entry, looked up): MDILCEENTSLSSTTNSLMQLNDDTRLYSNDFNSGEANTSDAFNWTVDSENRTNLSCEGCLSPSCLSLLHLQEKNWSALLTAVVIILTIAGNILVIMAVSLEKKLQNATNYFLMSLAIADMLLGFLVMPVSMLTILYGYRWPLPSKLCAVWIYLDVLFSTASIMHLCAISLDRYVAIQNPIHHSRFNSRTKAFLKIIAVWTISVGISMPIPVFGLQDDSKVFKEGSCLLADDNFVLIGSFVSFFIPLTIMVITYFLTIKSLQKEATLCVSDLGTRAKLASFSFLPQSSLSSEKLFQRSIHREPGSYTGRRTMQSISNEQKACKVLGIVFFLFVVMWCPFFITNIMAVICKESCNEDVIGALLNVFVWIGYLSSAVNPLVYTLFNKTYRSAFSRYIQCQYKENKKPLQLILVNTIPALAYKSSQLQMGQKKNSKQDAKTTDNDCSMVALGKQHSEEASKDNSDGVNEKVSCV
# Sequence of Muscarinic acetylcholine receptor M1 (Homo sapiens) (P11229 whole entry, looked up): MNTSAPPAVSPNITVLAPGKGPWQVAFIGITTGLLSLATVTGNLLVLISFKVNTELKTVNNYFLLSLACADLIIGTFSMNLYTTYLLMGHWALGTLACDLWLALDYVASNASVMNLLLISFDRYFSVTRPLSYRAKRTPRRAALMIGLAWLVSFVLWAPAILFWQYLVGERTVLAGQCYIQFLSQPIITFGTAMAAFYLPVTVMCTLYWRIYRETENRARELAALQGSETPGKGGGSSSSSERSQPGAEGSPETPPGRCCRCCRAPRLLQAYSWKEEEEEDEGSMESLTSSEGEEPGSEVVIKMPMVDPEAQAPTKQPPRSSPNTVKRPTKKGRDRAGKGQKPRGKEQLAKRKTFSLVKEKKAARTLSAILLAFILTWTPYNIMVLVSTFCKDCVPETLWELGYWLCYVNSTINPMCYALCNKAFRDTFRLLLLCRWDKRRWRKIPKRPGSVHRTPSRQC
smiles,measurement,setting,value
c1ccc(CC2=NCCN2)cc1,Potency,[1],inactive
same,Potency,[2],inactive
same,Potency,[3],inactive
same,outcome,[4],inactive
same,outcome,[5],inactive
same,Potency,[6],inactive
same,Potency,[7],inactive
same,Potency,[8],inactive
same,Potency,[9],inactive
same,Potency,[10],inactive
same,Potency,[11],inactive
same,Potency,[12],inactive
same,Potency,[13],inactive
same,Potency,[14],inactive
same,Potency,[15],inactive
same,Potency,[16],inactive
same,Potency,[17],inactive
same,Potency,[18],inactive
same,Potency,[19],inactive
CC(C)Nc1cccnc1N1CCN(C(=O)c2cc3cc(NS(C)(=O)=O)ccc3[nH]2)CC1,Potency,[1],inactive
same,Potency,[2],inactive
same,Potency,[3],inactive
same,outcome,[4],inactive
same,outcome,[5],inactive
same,Potency,[6],inactive
same,Potency,[7],inactive
same,Potency,[8],inactive
same,Potency,[9],inactive
same,Potency,[10],inactive
same,Potency,[11],inactive
same,Potency,[12],inactive
same,Potency,[13],inactive
same,Potency,[14],inactive
same,Potency,[15],inactive
same,Potency,[19],inactive
CCN(CC)CCOc1ccc(C(O)(Cc2ccc(Cl)cc2)c2ccc(C)cc2)cc1 (stereo not given),Potency,[1],26.6 µM (active)
same,Potency,[2],inactive
same,Potency,[3],inactive
same,outcome,[4],inactive
same,outcome,[5],inactive
same,Potency,[6],inactive
same,Potency,[7],inactive
same,Potency,[8],inactive
same,Potency,[9],inactive
same,Potency,[10],19.9 µM (active)
same,Potency,[11],inactive
same,Potency,[12],inactive
same,Potency,[17],inactive
same,Potency,[18],inactive
same,Potency,[19],inactive
CCCCCCCCCCCCCCCCCO,"activity change, negative = cytotoxicity",[1],0.787% [at 19 µM]
same,"activity, positive = activation",[2],-1.74% [at 19 µM]
same,activity change,[3],"4.53% [at 11.8 µM, stronger effect = higher value]"
same,activation,[4],3.41% [at 15.8 µM]
same,activation,[5],-0.253% [at 11.8 µM]
same,activation,[6],4.84% [at 13.5 µM]
same,activation,[7],1.18% [at 13.6 µM]
same,"activity change, negative = cytotoxicity",[8],-0.024% [at 13.5 µM]
same,"activity change, negative = cytotoxicity",[9],-2.14% [at 13.5 µM]
same,"activity change, negative = cytotoxicity",[10],17.8% [at 13.5 µM]
same,activation,[11],-2.02% [at 13.5 µM]
same,"activity, negative = inhibition",[12],-18.1% [at 12.7 µM]
same,"activity, negative = inhibition",[13],-16.4% [at 12.6 µM]
same,activation,[15],-0.514% [at 19 µM]
same,"activity change, negative = inhibition",[16],0.936% [at 18.9 µM]
same,"activity change, negative = inhibition",[17],-1.56% [at 19 µM]
same,activation,[18],0.198% [at 19 µM]
same,"activity change, negative = inhibition",[19],6.26% [at 18.9 µM]
CCN(Cc1c(F)cccc1Cl)c1c([N+](=O)[O-])cc(C(F)(F)F)cc1[N+](=O)[O-],Potency,[1],inactive
same,Potency,[2],15.4 µM (active)
same,Potency,[3],inactive
same,outcome,[4],inactive
same,outcome,[5],inactive
same,Potency,[6],inactive
same,Potency,[7],inactive
same,Potency,[8],inactive
same,Potency,[9],inactive
same,Potency,[10],25.7 µM (active)
same,Potency,[11],inactive
same,Potency,[12],inactive
same,Potency,[20],inactive
same,Potency,[16],inactive
same,Potency,[17],inactive
same,Potency,[18],inactive
same,Potency,[19],inactive
CC(=O)NC(=O)c1ccccc1O,Potency,[1],inactive
same,Potency,[2],inactive
same,Potency,[3],inactive
same,outcome,[4],inactive
same,outcome,[5],inactive
same,Potency,[6],inactive
same,Potency,[7],inactive
same,Potency,[8],inactive
same,Potency,[9],inactive
same,Potency,[10],inactive
same,Potency,[11],inactive
same,Potency,[12],inactive
same,Potency,[13],inactive
same,Potency,[14],inactive
same,Potency,[15],inactive
same,Potency,[17],inactive
same,Potency,[19],inactive
CCCCCc1ccc(N)cc1,Potency,[1],inactive
same,Potency,[2],inactive
same,Potency,[3],inactive
same,outcome,[4],inactive
same,outcome,[5],inactive
same,Potency,[6],inactive
same,Potency,[7],inactive
same,Potency,[8],inactive
same,Potency,[9],inactive
same,Potency,[10],inactive
same,Potency,[11],inactive
same,Potency,[12],inactive
same,Potency,[13],inactive
same,Potency,[14],inactive
same,Potency,[16],inactive
same,Potency,[17],inactive
same,Potency,[18],inactive
same,Potency,[19],inactive
